Data published in PMC7862700, “An all-to-all approach to the identification of sequence-specific readers for epigenetic DNA modifications on cytosine”.

Experiments:
Experiment in all cases: DAPPL (digital affinity profiling via proximity ligation, sequencing); 10 mM Tris-HCl pH 7.5, 50 mM NaCl, 1 mM DTT, 4% glycerol, room temperature, 30 min; GST-TFs on glutathione beads, 16-mer random dsDNA library, 0.1% formaldehyde crosslink after washing; high values mean tight binding
Conditions in all cases: protein: recombinant; tags: N-terminal GST; dsDNA, one strand shown
ERF = target: T1, ERF (Homo sapiens, UniProt P50548 1-548)
T1 sequence: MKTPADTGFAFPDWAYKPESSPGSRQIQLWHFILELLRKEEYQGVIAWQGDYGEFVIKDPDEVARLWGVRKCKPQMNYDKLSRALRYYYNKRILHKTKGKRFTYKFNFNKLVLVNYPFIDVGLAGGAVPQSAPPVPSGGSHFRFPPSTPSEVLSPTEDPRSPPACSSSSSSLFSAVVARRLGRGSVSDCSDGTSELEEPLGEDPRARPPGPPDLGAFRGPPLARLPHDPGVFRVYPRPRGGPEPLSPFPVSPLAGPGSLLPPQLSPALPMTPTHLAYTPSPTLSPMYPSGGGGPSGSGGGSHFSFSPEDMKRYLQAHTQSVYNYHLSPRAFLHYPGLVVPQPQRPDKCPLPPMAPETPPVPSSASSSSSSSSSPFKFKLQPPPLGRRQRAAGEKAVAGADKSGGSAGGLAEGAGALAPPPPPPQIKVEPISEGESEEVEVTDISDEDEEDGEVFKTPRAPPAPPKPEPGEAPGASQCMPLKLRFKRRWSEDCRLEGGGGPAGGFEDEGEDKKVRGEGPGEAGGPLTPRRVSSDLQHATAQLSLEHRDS
Method in brief: (§1)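 Binding signal is defined as a hexamer's read frequency for one factor over its frequency for the tag-only sample. To obtain reads, GST-fused human transcription factors were expressed in yeast, captured on glutathione beads, barcoded with DNA and pooled with that sample. Pools met 200 nmole of a 16-mer random double-stranded DNA library in Tris/NaCl/DTT/glycerol buffer for 30 min at room temperature before washing, 0.1% formaldehyde crosslinking, proximity ligation (BsaI/T4 ligase, 1 h, 37 °C), PCR and Illumina NextSeq500 sequencing.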

ETV3L = target: T2, ETV3L (Homo sapiens, UniProt Q6ZN32 1-361)
T2 sequence: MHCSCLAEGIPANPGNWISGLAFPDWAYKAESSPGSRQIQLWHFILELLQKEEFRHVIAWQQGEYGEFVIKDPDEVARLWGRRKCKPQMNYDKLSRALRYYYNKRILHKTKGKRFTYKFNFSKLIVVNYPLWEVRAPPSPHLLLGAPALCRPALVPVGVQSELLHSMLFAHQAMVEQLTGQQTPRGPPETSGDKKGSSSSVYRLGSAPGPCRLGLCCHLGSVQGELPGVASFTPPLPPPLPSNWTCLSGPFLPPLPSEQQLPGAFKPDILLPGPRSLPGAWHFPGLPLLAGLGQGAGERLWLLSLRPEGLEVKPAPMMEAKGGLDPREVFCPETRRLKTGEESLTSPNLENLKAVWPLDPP
Method in brief: as §1

ETS2 = target: T3, ETS2 (Homo sapiens, UniProt P15036 1-469)
T3 sequence: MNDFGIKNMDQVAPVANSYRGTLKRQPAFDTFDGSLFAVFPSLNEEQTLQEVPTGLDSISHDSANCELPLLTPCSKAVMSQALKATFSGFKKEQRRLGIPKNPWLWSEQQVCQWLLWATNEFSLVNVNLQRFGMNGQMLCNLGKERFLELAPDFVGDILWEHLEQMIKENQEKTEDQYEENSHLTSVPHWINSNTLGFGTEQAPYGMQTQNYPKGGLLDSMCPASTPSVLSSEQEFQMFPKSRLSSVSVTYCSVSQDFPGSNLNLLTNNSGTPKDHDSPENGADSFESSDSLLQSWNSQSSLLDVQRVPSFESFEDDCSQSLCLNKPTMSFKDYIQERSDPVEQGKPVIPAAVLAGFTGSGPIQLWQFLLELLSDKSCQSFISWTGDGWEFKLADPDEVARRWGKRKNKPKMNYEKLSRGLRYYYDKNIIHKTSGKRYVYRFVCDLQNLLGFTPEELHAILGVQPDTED
Method in brief: as §1

SPDEF = target: T4, SPDEF (Homo sapiens, UniProt O95238 1-335)
T4 sequence: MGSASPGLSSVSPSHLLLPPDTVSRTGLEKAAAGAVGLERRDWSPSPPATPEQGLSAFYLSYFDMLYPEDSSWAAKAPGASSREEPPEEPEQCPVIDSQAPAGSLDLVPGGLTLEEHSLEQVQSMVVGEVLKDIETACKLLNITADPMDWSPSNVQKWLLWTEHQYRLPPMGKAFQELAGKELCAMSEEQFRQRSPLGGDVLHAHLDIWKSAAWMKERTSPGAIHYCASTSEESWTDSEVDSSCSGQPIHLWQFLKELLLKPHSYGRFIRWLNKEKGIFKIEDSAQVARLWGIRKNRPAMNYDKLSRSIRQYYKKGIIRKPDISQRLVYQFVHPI
Method in brief: as §1

ETV7 = target: T5, ETV7 (Homo sapiens, UniProt Q9Y603 1-341)
T5 sequence: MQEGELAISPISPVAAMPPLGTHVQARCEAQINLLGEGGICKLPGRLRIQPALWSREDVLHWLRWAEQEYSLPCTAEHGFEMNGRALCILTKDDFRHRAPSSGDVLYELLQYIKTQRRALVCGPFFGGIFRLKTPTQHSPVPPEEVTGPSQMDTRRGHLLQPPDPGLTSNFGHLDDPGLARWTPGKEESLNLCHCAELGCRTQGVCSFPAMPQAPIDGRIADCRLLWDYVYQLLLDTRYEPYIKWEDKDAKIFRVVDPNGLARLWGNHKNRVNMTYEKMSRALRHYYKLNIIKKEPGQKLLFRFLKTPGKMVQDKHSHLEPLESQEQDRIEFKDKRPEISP
Method in brief: as §1

ELF5 = target: T6, ELF5 (Homo sapiens, UniProt Q9UKW6-2 1-255)
T6 sequence: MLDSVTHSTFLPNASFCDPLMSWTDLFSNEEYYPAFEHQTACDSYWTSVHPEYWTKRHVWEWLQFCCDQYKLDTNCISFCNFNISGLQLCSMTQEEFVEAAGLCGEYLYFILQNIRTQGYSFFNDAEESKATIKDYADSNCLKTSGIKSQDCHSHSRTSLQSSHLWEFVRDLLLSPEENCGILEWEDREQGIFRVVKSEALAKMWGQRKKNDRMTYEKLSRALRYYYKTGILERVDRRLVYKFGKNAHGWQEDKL
Method in brief: as §1

ETV3 = target: T7, ETV3 (Homo sapiens, UniProt P41162-2 1-143)
T7 sequence: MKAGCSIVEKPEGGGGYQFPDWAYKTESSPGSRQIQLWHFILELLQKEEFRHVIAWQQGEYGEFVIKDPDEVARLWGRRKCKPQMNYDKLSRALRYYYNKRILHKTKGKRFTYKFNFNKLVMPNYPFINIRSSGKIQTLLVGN
Method in brief: as §1

ETV6 = ETV6 (Homo sapiens, UniProt P41212 1-452)
Chain of ETV6 (P41212 whole entry): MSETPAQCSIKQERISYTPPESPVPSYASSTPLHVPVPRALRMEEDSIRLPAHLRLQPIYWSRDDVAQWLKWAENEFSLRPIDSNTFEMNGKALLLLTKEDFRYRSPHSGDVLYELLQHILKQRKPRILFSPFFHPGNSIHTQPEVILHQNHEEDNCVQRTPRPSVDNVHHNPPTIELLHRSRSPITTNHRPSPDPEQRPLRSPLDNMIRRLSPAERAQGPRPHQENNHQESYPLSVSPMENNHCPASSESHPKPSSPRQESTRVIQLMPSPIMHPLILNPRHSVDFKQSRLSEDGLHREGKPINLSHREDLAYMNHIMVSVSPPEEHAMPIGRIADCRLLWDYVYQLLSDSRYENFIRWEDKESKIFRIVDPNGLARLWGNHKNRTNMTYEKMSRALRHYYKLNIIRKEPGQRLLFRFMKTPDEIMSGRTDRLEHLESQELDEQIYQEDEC
Method in brief: as §1

AAACCC
binding signal (ERF): 1.28 fold enrichment (6-mer frequency, TF over GST control)
binding signal (ETV3L): 1.29 fold enrichment (6-mer frequency, TF over GST control)
binding signal (ETS2): 1.26 fold enrichment (6-mer frequency, TF over GST control)
binding signal (SPDEF): 1.34 fold enrichment (6-mer frequency, TF over GST control)
binding signal (ETV7): 1.25 fold enrichment (6-mer frequency, TF over GST control)
binding signal (ELF5): 1.31 fold enrichment (6-mer frequency, TF over GST control)
binding signal (ETV3): 1.29 fold enrichment (6-mer frequency, TF over GST control)
binding signal (ETV6): 1.34 fold enrichment (6-mer frequency, TF over GST control)

CATTTA
binding signal (ERF): 1.23 fold enrichment (6-mer frequency, TF over GST control)
binding signal (ETV3L): 1.24 fold enrichment (6-mer frequency, TF over GST control)
binding signal (ETS2): 1.31 fold enrichment (6-mer frequency, TF over GST control)
binding signal (SPDEF): 1.22 fold enrichment (6-mer frequency, TF over GST control)
binding signal (ETV7): 1.27 fold enrichment (6-mer frequency, TF over GST control)
binding signal (ELF5): 1.11 fold enrichment (6-mer frequency, TF over GST control)
binding signal (ETV3): 1.23 fold enrichment (6-mer frequency, TF over GST control)
binding signal (ETV6): 1.13 fold enrichment (6-mer frequency, TF over GST control)

TTAGCA
binding signal (ERF): 1.29 fold enrichment (6-mer frequency, TF over GST control)
binding signal (ETV3L): 1.26 fold enrichment (6-mer frequency, TF over GST control)
binding signal (ETS2): 1.16 fold enrichment (6-mer frequency, TF over GST control)
binding signal (SPDEF): 1.23 fold enrichment (6-mer frequency, TF over GST control)
binding signal (ETV7): 1.19 fold enrichment (6-mer frequency, TF over GST control)
binding signal (ELF5): 1.15 fold enrichment (6-mer frequency, TF over GST control)
binding signal (ETV3): 1.19 fold enrichment (6-mer frequency, TF over GST control)
binding signal (ETV6): 1.25 fold enrichment (6-mer frequency, TF over GST control)

TCATCT
binding signal (ERF): 1.21 fold enrichment (6-mer frequency, TF over GST control)
binding signal (ETV3L): 1.22 fold enrichment (6-mer frequency, TF over GST control)
binding signal (ETS2): 1.2 fold enrichment (6-mer frequency, TF over GST control)
binding signal (SPDEF): 1.07 fold enrichment (6-mer frequency, TF over GST control)
binding signal (ETV7): 1.14 fold enrichment (6-mer frequency, TF over GST control)
binding signal (ELF5): 1.17 fold enrichment (6-mer frequency, TF over GST control)
binding signal (ETV3): 1.19 fold enrichment (6-mer frequency, TF over GST control)
binding signal (ETV6): 1.22 fold enrichment (6-mer frequency, TF over GST control)

TACTCT
binding signal (ERF): 1.46 fold enrichment (6-mer frequency, TF over GST control)
binding signal (ETV3L): 1.37 fold enrichment (6-mer frequency, TF over GST control)
binding signal (ETS2): 1.3 fold enrichment (6-mer frequency, TF over GST control)
binding signal (SPDEF): 1.39 fold enrichment (6-mer frequency, TF over GST control)
binding signal (ETV7): 1.33 fold enrichment (6-mer frequency, TF over GST control)
binding signal (ELF5): 1.38 fold enrichment (6-mer frequency, TF over GST control)
binding signal (ETV3): 1.39 fold enrichment (6-mer frequency, TF over GST control)
binding signal (ETV6): 1.39 fold enrichment (6-mer frequency, TF over GST control)

TTCCTT
binding signal (ERF): 1.77 fold enrichment (6-mer frequency, TF over GST control)
binding signal (ETV3L): 1.91 fold enrichment (6-mer frequency, TF over GST control)
binding signal (ETS2): 1.94 fold enrichment (6-mer frequency, TF over GST control)
binding signal (SPDEF): 1.77 fold enrichment (6-mer frequency, TF over GST control)
binding signal (ETV7): 1.92 fold enrichment (6-mer frequency, TF over GST control)
binding signal (ELF5): 3.67 fold enrichment (6-mer frequency, TF over GST control)
binding signal (ETV3): 2.13 fold enrichment (6-mer frequency, TF over GST control)
binding signal (ETV6): 2.1 fold enrichment (6-mer frequency, TF over GST control)

TTTATC
binding signal (ERF): 1.19 fold enrichment (6-mer frequency, TF over GST control)
binding signal (ETV3L): 1.35 fold enrichment (6-mer frequency, TF over GST control)
binding signal (ETS2): 1.26 fold enrichment (6-mer frequency, TF over GST control)
binding signal (SPDEF): 1.25 fold enrichment (6-mer frequency, TF over GST control)
binding signal (ETV7): 1.22 fold enrichment (6-mer frequency, TF over GST control)
binding signal (ELF5): 1.26 fold enrichment (6-mer frequency, TF over GST control)
binding signal (ETV3): 1.29 fold enrichment (6-mer frequency, TF over GST control)
binding signal (ETV6): 1.24 fold enrichment (6-mer frequency, TF over GST control)

TCTTGT
binding signal (ERF): 1.68 fold enrichment (6-mer frequency, TF over GST control)
binding signal (ETV3L): 1.61 fold enrichment (6-mer frequency, TF over GST control)
binding signal (ETS2): 1.47 fold enrichment (6-mer frequency, TF over GST control)
binding signal (SPDEF): 1.57 fold enrichment (6-mer frequency, TF over GST control)
binding signal (ETV7): 1.57 fold enrichment (6-mer frequency, TF over GST control)
binding signal (ELF5): 1.42 fold enrichment (6-mer frequency, TF over GST control)
binding signal (ETV3): 1.5 fold enrichment (6-mer frequency, TF over GST control)
binding signal (ETV6): 1.48 fold enrichment (6-mer frequency, TF over GST control)
